This passage reports growth inhibition results from PubChem BioAssay (NCI).

About 79,000 compounds went through this panel and 15% of them were active in at least one assay; those are over-represented in the sample as a whole. A number with no mark means an inactive call. Activity calls are given as the source filed them. Cut-off read from the data, not from the text of the source: active = growth inhibition above about 70%; inactive = the rest.

Experiment [1] in a line: NCI Yeast Anticancer Drug Screen. Data for the rad50 strain (AID 155).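 Note: 0% = growth of vehicle-only cultures of the same strain.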 The note with it: S. cerevisiae rad50 strain growth inhibition, hits give high values. In a few lines:
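Growth of the mutant yeast was measured after compound exposure and referenced to vehicle-treated cultures.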

The nature of experiment [2]: NCI Yeast Anticancer Drug Screen. Data for the mec2-1 strain (AID 157). The note with it: S. cerevisiae mec2-1 strain, hits give high values. In a few lines: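 Test agents were screened against the mec2-1 yeast strain, with defined DNA repair or cell cycle alteration. Growth was scored as inhibition against vehicle-only controls.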
Experiment [3] is described as follows: NCI Yeast Anticancer Drug Screen. Data for the sgs1 mgt1 strain (AID 161).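 Note: 0% = growth of cultures given vehicle only.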 The note with it: S. cerevisiae sgs1 mgt1 strain, hits give high values. Put shortly:
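Genetically altered yeast, compound exposure, growth inhibition relative to vehicle.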

Experiment [4] can be described thus: NCI Yeast Anticancer Drug Screen. Data for the cln2 rad14 strain (AID 165).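 Note: 0% = growth equal to vehicle treated cultures.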 The note with it: S. cerevisiae cln2 rad14 strain, hits give high values. Put shortly: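 Growth of compound-exposed yeast (cln2 rad14 genotype) measured and expressed as inhibition relative to vehicle.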
Experiment [5] can be described thus: NCI Yeast Anticancer Drug Screen. Data for the bub3 strain (AID 167). The following applies: S. cerevisiae bub3 mutant strain, hits give high values. Put shortly: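 Whole-cell yeast assay. The mutant strain was incubated with compounds, and growth inhibition was determined by comparison with vehicle-treated cells.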
Experiment [6] in a line: NCI Yeast Anticancer Drug Screen. Data for the mlh1 rad18 strain (AID 175). The following applies: S. cerevisiae mlh1 rad18 strain growth inhibition, hits give high values. In a few lines:
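In this whole-cell yeast screen, a strain with altered DNA damage repair is challenged with compound, and its growth is measured against matched vehicle-treated controls.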

The mark [7] stands for this setting: at 5.0 µM (retest, dose inferred, filed as 0.5).
Where [8] appears, read: at 50.0 µM (retest, dose inferred, filed as 5.0).

Take `CCCCCC/C=C1\CCC(CN2CCOCC2)C1=O` (configuration not stated): the growth inhibition in experiment [1] (setting [7]) is 53%; in experiment [1] (setting [8]), 96% (active); in experiment [1] (at 50.0 µM), 81.7% (active); in experiment [2] (setting [7]), 23%; in experiment [2] (setting [8]), 97% (active); in experiment [2] (at 50.0 µM) it was 52%. Besides, the growth inhibition in experiment [3] (setting [7]) was 16%; in experiment [3] (setting [8]), 96% (active); in experiment [3] (at 50.0 µM), 79.7% (active); in experiment [4] (setting [7]) it was 25%; in experiment [4] (setting [8]) it was 79% (active); in experiment [4] (at 50.0 µM), 63%. In addition, the growth inhibition was 48% in experiment [5] (setting [7]); 98% (active) in experiment [5] (setting [8]); 82.5% (active) in experiment [5] (at 50.0 µM); 59% in experiment [6] (setting [7]); 97% (active) in experiment [6] (setting [8]); 74.8% (active) in experiment [6] (at 50.0 µM).

In the case of `O=C1OC(c2ccccc2)(c2ccccc2)CC1CN1CCOCC1` (configuration not stated), the growth inhibition in experiment [1] (setting [7]) is -16%; in experiment [1] (setting [8]), 73% (active); in experiment [1] (at 50.0 µM), 87.8% (active); in experiment [2] (setting [7]), -4%; in experiment [2] (setting [8]), 87% (active); in experiment [2] (at 50.0 µM), 82.6% (active). Also, the growth inhibition in experiment [3] (setting [7]) is -1%; in experiment [3] (setting [8]), 84% (active); in experiment [3] (at 50.0 µM), 90% (active); in experiment [4] (setting [7]), -9%; in experiment [4] (setting [8]) it was 72% (active); in experiment [4] (at 50.0 µM) it was 66%. The growth inhibition in experiment [5] (setting [7]) is 1%; in experiment [5] (setting [8]), 93% (active); in experiment [5] (at 50.0 µM), 87% (active); in experiment [6] (setting [7]), 2%; in experiment [6] (setting [8]) it was 88% (active); in experiment [6] (at 50.0 µM), 79.7% (active).

`O=C1O/C(=C(\Cc2ccccc2)c2ccccc2)N(c2ccccc2)C1=O`: the growth inhibition is 5% in experiment [1] (setting [7]); 30% in experiment [1] (setting [8]); 69.2% in experiment [1] (at 50.0 µM); -6% in experiment [2] (setting [7]); 23% in experiment [2] (setting [8]); 18.6% in experiment [2] (at 50.0 µM). Also, the growth inhibition in experiment [3] (setting [7]) was 0%; in experiment [3] (setting [8]), 28%; in experiment [3] (at 50.0 µM), 22.9%; in experiment [4] (setting [7]), -5%; in experiment [4] (setting [8]), -9%; in experiment [4] (at 50.0 µM) it was -30.2%. The growth inhibition is 0% in experiment [5] (setting [7]); 13% in experiment [5] (setting [8]); 14.9% in experiment [5] (at 50.0 µM); -6% in experiment [6] (setting [7]); 21% in experiment [6] (setting [8]); 28.8% in experiment [6] (at 50.0 µM).

With `O=C(CCl)N1CCN(C(c2ccccc2)c2ccccc2)CC1`, the growth inhibition in experiment [1] (setting [7]) is 6%; in experiment [1] (setting [8]) it was 96% (active); in experiment [1] (at 50.0 µM) it was 95% (active); in experiment [2] (setting [7]) it was 12%; in experiment [2] (setting [8]) it was 95% (active); in experiment [2] (at 50.0 µM), 85.8% (active). The growth inhibition in experiment [3] (setting [7]) was 9%; in experiment [3] (setting [8]), 97% (active); in experiment [3] (at 50.0 µM), 97.8% (active); in experiment [4] (setting [7]) it was 12%; in experiment [4] (setting [8]), 91% (active); in experiment [4] (at 50.0 µM), 81.2% (active). The growth inhibition is 13% in experiment [5] (setting [7]); 97% (active) in experiment [5] (setting [8]); 95.5% (active) in experiment [5] (at 50.0 µM); 15% in experiment [6] (setting [7]); 97% (active) in experiment [6] (setting [8]); 97.5% (active) in experiment [6] (at 50.0 µM).

Consider `CC[C@@]1(O)C[C@H](OC2CC(N(C)C)C(OC3CC(O)C(OC4CCC(=O)C(C)O4)C(C)O3)C(C)O2)c2c(cc3c(c2O)C(=O)c2c(O)cccc2C3=O)[C@H]1C(=O)OC` (some centres not stated), for which the growth inhibition in experiment [1] (setting [7]) was 95% (active); in experiment [1] (setting [8]) it was 97% (active); in experiment [1] (at 50.0 µM), 91.2% (active); in experiment [2] (setting [7]), 98% (active); in experiment [2] (setting [8]), 99% (active); in experiment [2] (at 50.0 µM), 92.8% (active). Moreover, the growth inhibition in experiment [3] (setting [7]) was 92% (active); in experiment [3] (setting [8]) it was 97% (active); in experiment [3] (at 50.0 µM), 91.9% (active); in experiment [4] (setting [7]) it was 92% (active); in experiment [4] (setting [8]), 98% (active); in experiment [4] (at 50.0 µM), 89.2% (active). The growth inhibition in experiment [5] (setting [7]) was 95% (active); in experiment [5] (setting [8]), 98% (active); in experiment [5] (at 50.0 µM) it was 91.8% (active); in experiment [6] (setting [7]) it was 97% (active); in experiment [6] (setting [8]), 98% (active); in experiment [6] (at 50.0 µM), 92% (active).

In the case of `COC1/C=C\OC2(C)Oc3c(C)c(O)c4c(O)c(c5[nH]c(-c6ccccc6)nc5c4c3C2=O)NC(=O)/C(C)=C\C=C\C(C)C(O)C(C)C(O)C(C)C(OC(C)=O)C1C` (configuration not stated), the growth inhibition is 29% in experiment [1] (setting [7]); 84% (active) in experiment [1] (setting [8]); 88.5% (active) in experiment [1] (at 50.0 µM); 30% in experiment [2] (setting [7]); 94% (active) in experiment [2] (setting [8]); 91.1% (active) in experiment [2] (at 50.0 µM). Moreover, the growth inhibition is 20% in experiment [3] (setting [7]); 88% (active) in experiment [3] (setting [8]); 91.7% (active) in experiment [3] (at 50.0 µM); 44% in experiment [4] (setting [7]); 91% (active) in experiment [4] (setting [8]); 88.6% (active) in experiment [4] (at 50.0 µM). The growth inhibition in experiment [5] (setting [7]) was 14%; in experiment [5] (setting [8]) it was 89% (active); in experiment [5] (at 50.0 µM) it was 88.6% (active); in experiment [6] (setting [7]) it was 19%; in experiment [6] (setting [8]) it was 94% (active); in experiment [6] (at 50.0 µM), 90% (active).

On to `C/C(=N\NC(=S)N(C)C)c1cccnn1`, for which the growth inhibition was 95% (active) in experiment [1] (setting [7]); 99% (active) in experiment [1] (setting [8]); 84.8% (active) in experiment [1] (at 50.0 µM); 91% (active) in experiment [2] (setting [7]); 99% (active) in experiment [2] (setting [8]); 91.4% (active) in experiment [2] (at 50.0 µM). The growth inhibition in experiment [3] (setting [7]) was 92% (active); in experiment [3] (setting [8]) it was 98% (active); in experiment [3] (at 50.0 µM), 87.3% (active); in experiment [4] (setting [7]), 94% (active); in experiment [4] (setting [8]), 95% (active); in experiment [4] (at 50.0 µM), 86.8% (active). Moreover, the growth inhibition in experiment [5] (setting [7]) is 95% (active); in experiment [5] (setting [8]), 99% (active); in experiment [5] (at 50.0 µM) it was 89.5% (active); in experiment [6] (setting [7]), 96% (active); in experiment [6] (setting [8]), 99% (active); in experiment [6] (at 50.0 µM), 83.2% (active).

As to `O=[N+]([O-])c1ccc(O)c(C2CCCCC2)c1`, the growth inhibition was 72% (active) in experiment [1] (setting [7]); 98% (active) in experiment [1] (setting [8]); 99.5% (active) in experiment [1] (at 50.0 µM); 67% in experiment [2] (setting [7]); 99% (active) in experiment [2] (setting [8]); 99.2% (active) in experiment [2] (at 50.0 µM). Besides, the growth inhibition in experiment [3] (setting [7]) was 62%; in experiment [3] (setting [8]) it was 99% (active); in experiment [3] (at 50.0 µM), 99.7% (active); in experiment [4] (setting [7]) it was 64%; in experiment [4] (setting [8]) it was 99% (active); in experiment [4] (at 50.0 µM) it was 99.5% (active). Besides, the growth inhibition in experiment [5] (setting [7]) is 79% (active); in experiment [5] (setting [8]) it was 98% (active); in experiment [5] (at 50.0 µM) it was 100% (active); in experiment [6] (setting [7]) it was 87% (active); in experiment [6] (setting [8]), 99% (active); in experiment [6] (at 50.0 µM), 99% (active).

On to `O=C1OC(C2OC(=O)C(=O)C2C(=O)c2ccc([N+](=O)[O-])cc2)C(C(=O)c2ccc([N+](=O)[O-])cc2)C1=O` (configuration not stated), for which the growth inhibition in experiment [1] (setting [7]) was 5%; in experiment [1] (setting [8]), 57%; in experiment [1] (at 50.0 µM) it was 91.6% (active); in experiment [2] (setting [7]), 14%; in experiment [2] (setting [8]) it was 44%; in experiment [2] (at 50.0 µM), 59.1%. Further, the growth inhibition in experiment [3] (setting [7]) is 10%; in experiment [3] (setting [8]), 86% (active); in experiment [3] (at 50.0 µM) it was 91.5% (active); in experiment [4] (setting [7]) it was 11%; in experiment [4] (setting [8]), 22%; in experiment [4] (at 50.0 µM), 64.2%. Besides, the growth inhibition in experiment [5] (setting [7]) is 5%; in experiment [5] (setting [8]) it was 39%; in experiment [5] (at 50.0 µM), 56.6%; in experiment [6] (setting [7]) it was 6%; in experiment [6] (setting [8]), 53%; in experiment [6] (at 50.0 µM), 96.5% (active).
